Data: the supplement of paper PMC10849652
Targets with a hit are over-represented here; the source holds about 7,900 in all. About 0.6% of all pairs of compound and target were hits.

The targets below were run with CCN(CC)Cc1ccc2cc(COC(=O)Nc3ccc(C(=O)NO)cc3)ccc2c1 [givinostat] (assay: log2 fold change, soluble protein after heating vs DMSO (PISA); higher = thermal stabilisation; K562 cells, 10 uM, 30 min; active = over 0.2 and 3.5 SD of the protein, either way, in both replicates (recomputed)).
Outline: (§1)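 Thermal stability values are relative to control samples and come from duplicates. They are expressed as log2 fold changes. For measurement, K562 cells (2×10^6 cells/mL) received 10 μM compound for 30 min, and aliquots were heated for 3 min over 48°C-58°C, pooled, and extracted at 4°C in PBS with 0.5% NP-40. Soluble protein, the supernatant after 21,000xg for 90 min, was quantified by TMTpro 16plex LC-MS/MS with equalised channel sums.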

Chain of UniProt Q9BSU3 (Q9BSU3 whole entry, looked up): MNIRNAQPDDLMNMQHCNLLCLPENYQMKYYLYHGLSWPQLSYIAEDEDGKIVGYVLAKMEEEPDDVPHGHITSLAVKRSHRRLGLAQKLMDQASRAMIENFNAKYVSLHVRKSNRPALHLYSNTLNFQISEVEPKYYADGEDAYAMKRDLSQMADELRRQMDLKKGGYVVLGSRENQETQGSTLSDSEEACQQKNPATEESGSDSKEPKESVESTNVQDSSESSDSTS
Chain of UniProt Q9Y314 (Q9Y314 whole entry, looked up): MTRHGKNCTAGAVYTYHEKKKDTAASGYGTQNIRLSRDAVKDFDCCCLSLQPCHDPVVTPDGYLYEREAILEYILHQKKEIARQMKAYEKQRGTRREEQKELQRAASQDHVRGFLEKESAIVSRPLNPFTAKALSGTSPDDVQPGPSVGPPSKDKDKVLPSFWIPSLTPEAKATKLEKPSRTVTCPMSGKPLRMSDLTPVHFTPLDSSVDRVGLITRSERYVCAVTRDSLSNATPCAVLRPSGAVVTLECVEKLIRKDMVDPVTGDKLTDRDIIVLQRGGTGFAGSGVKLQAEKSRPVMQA
Chain of UniProt Q9H081 (Q9H081 whole entry, looked up): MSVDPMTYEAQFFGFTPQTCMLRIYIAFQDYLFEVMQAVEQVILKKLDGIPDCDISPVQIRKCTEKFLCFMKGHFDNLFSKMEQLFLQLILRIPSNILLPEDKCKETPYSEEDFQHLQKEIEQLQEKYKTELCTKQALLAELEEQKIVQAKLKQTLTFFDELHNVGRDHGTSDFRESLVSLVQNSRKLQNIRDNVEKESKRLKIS
Chain of UniProt Q15738 (Q15738 whole entry, looked up): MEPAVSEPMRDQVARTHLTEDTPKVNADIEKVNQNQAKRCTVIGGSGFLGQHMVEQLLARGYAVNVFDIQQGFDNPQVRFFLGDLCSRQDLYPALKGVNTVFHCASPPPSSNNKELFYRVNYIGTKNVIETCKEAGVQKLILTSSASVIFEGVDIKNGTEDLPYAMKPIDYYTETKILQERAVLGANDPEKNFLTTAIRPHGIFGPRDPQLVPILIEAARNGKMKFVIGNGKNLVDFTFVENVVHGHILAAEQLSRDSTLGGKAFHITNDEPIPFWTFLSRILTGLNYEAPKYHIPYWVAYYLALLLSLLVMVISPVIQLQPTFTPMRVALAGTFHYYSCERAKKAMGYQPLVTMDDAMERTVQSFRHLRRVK
Chain of UniProt Q13469 (Q13469 whole entry, looked up): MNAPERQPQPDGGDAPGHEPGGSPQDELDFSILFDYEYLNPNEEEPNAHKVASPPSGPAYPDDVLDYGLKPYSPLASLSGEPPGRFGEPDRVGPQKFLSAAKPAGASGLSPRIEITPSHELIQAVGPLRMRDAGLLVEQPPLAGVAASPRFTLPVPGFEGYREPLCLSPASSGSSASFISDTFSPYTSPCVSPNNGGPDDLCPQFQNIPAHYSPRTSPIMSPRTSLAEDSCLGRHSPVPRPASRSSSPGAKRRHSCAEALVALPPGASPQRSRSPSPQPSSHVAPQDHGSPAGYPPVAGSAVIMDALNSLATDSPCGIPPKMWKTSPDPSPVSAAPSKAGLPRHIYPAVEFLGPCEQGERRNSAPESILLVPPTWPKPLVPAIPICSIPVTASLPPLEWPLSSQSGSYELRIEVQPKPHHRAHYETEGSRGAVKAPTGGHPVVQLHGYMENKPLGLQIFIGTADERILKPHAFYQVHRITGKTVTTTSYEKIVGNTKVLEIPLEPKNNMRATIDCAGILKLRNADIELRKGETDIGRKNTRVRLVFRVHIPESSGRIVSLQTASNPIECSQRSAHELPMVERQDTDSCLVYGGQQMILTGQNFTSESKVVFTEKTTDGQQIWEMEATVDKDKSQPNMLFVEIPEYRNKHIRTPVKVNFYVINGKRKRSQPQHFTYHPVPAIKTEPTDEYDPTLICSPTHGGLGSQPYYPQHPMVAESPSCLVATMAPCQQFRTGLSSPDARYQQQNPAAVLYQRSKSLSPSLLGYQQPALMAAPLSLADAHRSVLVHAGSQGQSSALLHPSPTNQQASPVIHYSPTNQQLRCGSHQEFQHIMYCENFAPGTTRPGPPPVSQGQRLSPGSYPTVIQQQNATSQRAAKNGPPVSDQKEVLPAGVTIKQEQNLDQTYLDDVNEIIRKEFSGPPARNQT
Chain of UniProt Q96DE0 (Q96DE0 whole entry, looked up): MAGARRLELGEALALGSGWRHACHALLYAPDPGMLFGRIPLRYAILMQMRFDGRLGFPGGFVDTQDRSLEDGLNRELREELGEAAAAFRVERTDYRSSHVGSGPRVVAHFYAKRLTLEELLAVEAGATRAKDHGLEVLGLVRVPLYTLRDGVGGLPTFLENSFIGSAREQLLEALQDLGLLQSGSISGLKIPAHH
Chain of UniProt P35749 (P35749 whole entry, looked up): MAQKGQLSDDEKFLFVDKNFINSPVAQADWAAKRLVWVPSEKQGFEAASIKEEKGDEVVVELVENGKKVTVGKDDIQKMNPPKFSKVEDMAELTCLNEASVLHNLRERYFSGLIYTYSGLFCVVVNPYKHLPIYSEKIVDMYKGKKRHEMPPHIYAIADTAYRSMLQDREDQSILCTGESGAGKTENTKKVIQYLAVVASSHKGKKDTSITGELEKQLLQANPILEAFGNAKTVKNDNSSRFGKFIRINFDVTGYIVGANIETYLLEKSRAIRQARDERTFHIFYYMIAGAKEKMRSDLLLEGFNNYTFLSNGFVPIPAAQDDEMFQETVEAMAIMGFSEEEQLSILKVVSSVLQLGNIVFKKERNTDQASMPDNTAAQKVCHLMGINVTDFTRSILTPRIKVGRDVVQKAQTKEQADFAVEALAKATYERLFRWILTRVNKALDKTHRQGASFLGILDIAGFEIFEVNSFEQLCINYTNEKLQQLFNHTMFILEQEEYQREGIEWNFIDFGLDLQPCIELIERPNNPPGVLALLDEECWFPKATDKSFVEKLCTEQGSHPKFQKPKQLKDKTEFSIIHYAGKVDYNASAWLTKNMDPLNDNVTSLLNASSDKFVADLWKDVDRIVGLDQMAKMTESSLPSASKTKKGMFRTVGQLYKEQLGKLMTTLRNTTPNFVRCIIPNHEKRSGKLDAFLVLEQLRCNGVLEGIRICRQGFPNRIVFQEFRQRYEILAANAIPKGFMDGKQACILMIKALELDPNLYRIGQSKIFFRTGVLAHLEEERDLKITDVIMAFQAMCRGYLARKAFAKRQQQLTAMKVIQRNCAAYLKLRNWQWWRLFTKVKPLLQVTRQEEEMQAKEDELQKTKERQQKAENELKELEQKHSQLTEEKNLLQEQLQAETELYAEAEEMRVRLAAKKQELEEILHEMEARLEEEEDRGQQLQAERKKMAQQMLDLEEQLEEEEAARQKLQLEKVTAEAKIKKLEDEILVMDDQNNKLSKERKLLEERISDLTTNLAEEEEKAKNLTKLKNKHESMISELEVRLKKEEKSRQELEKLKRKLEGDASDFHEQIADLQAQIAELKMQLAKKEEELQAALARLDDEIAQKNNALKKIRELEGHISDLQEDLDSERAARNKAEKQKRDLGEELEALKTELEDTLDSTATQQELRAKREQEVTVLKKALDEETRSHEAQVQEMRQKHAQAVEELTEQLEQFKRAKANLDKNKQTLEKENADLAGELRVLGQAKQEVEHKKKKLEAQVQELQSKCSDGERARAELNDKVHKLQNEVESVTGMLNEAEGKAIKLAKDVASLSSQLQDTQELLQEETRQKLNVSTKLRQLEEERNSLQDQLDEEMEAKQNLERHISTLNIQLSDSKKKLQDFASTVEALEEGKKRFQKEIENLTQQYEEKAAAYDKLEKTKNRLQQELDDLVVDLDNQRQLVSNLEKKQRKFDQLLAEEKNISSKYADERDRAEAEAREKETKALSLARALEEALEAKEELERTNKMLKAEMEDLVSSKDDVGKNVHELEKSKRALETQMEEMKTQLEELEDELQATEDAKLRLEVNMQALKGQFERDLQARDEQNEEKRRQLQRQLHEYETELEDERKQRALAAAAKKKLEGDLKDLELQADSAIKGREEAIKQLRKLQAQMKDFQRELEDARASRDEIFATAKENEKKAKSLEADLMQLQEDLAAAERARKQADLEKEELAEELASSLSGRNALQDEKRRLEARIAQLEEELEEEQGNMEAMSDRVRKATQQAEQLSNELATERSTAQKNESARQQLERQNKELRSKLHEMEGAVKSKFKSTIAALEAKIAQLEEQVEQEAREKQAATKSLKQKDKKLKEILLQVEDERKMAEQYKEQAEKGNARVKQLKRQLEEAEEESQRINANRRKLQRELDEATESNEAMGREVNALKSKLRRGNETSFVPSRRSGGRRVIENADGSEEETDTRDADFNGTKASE
Chain of UniProt Q9H3P2 (Q9H3P2 whole entry, looked up): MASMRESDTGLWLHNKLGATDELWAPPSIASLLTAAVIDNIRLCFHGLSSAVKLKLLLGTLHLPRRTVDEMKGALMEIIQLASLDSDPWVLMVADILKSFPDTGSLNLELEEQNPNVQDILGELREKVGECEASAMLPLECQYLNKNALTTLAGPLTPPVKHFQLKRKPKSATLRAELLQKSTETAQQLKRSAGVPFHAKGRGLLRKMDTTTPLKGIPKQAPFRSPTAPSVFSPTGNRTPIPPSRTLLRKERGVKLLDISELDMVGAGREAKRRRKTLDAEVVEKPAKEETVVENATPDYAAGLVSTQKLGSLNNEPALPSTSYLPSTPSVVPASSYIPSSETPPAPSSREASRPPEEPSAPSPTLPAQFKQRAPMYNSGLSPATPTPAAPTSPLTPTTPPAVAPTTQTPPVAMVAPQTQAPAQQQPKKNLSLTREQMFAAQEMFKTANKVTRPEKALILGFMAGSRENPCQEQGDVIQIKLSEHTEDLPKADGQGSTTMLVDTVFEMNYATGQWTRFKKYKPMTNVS
Chain of UniProt P00846 (P00846 whole entry, looked up): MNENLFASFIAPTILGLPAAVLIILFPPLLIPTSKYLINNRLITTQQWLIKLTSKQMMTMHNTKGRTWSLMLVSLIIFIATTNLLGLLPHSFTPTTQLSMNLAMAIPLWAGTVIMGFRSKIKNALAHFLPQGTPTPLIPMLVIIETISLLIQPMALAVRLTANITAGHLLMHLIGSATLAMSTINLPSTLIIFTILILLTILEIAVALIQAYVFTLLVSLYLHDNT

log2 fold change, inactive:
NAA11 (UniProt Q9BSU3) 0
NSDHL (UniProt Q15738) -0.013
MIS12 (UniProt Q9H081) 0.102
NFATC2 (UniProt Q13469) 0.192
NUDT16 (UniProt Q96DE0) -0.006
MRPS6 (UniProt P82932) 0.037
MRPS18B (UniProt Q9Y676) 0.075
NEK3 (UniProt P51956) -0.013
MT-ATP6 (UniProt P00846) -0.074
MYH11 isoform 2 (UniProt P35749) 0.032
NMT2 (UniProt O60551) -0.233
NOSIP (UniProt Q9Y314) 0.14
NELFA (UniProt Q9H3P2) 0.079

These targets were tested with CCN(CCCOc1ccc2c(Nc3cc(CC(=O)Nc4cccc(F)c4)[nH]n3)ncnc2c1)CCOP(=O)(O)O [barasertib] in the same assay as above.
Outline: as §1

log2 fold change, inactive:
MRPS9 (UniProt P82933) -0.043
NMNAT1 (UniProt Q9HAN9) -0.064
NOP53 (UniProt Q9NZM5) -0.105
MT-ND4 (UniProt P03905) 0.156
NHLRC2 (UniProt Q8NBF2) -0.004
NME7 (UniProt Q9Y5B8) 0.042
MRPS16 (UniProt Q9Y3D3) -0.084
NR2C2 isoform 2 (UniProt P49116) 0.028
MORC3 (UniProt Q14149) 0.102
NQO1 (UniProt P15559) 0.036
NDUFA7 (UniProt O95182) -0.011
NOB1 (UniProt Q9ULX3) 0.041
NOP58 (UniProt Q9Y2X3) -0.075
NEMP1 (UniProt O14524) -0.034
NA, A0A0B4J2A0 0.012
OSBPL8 (UniProt Q9BZF1) 0.094
NFX1 (UniProt Q12986) -0.125
OTUD4 (UniProt Q01804) -0.083
NUMB (UniProt P49757) -0.01
MUL1 (UniProt Q969V5) 0.005
OXR1 (UniProt Q8N573) 0.027
NUP210 (UniProt Q8TEM1) 0.029
MINK1 (UniProt Q8N4C8) -0.016
NUDT1 (UniProt P36639) -0.03
NAA11 (UniProt Q9BSU3) -0.027
NSDHL (UniProt Q15738) -0.004
MIS12 (UniProt Q9H081) 0.049
NFATC2 (UniProt Q13469) 0.107
NUDT16 (UniProt Q96DE0) 0.028
MRPS6 (UniProt P82932) -0.017
MRPS18B (UniProt Q9Y676) -0.017
MT-ATP6 (UniProt P00846) 0.567
MYH11 isoform 2 (UniProt P35749) 0.057
NMT2 (UniProt O60551) 0
NOSIP (UniProt Q9Y314) 0.197
NELFA (UniProt Q9H3P2) 0.212
